# Most compounds without a hit are left out; they make up all but 7.3% or so of the library.
# Vaccinia mCherry – inhibitors of vaccinia virus infection (mCherry reporter signal); Vaccinia virus mCherry reporter infection, fluorescence; Potency, µM (doses to about 36.5 µM), for inactives: at the top dose activity change, negative = inhibition, hits mostly inhibitors; hit rate 0.63% among 310,000; AID 720579; calls by dose curve; tested in A549 cells; also: potency is read from the fitted curve at half-maximal effect; nearly all actives have a fitted effect of over 35% in size
# FMDV inh – blocks foot and mouth disease virus. FMDV antiviral cell-based qHTS. Potency, µM (highest dose often 57.9 µM), without a hit: top-dose activity change, negative = inhibition, hits mostly inhibitors. hit rate 1.2% among 410,000; calls by dose curve; tested in HEK293T cells; also: read-out not given here; potency is read from the fitted curve at half-maximal effect; nearly all actives have a fitted effect of over 45% in size
# HCV inhibitor – blocks hepatitis C virus. Potency, µM (highest dose often 41.8 µM), without a hit: at the highest dose activity change, negative = inhibition, hits mostly inhibitors. AID 651820. hit rate 3.4% among 340,000. Huh7.5.1 HCVcc-Cre infection, luciferase reporter, 44 h; active = well fitted inhibition curve with a large enough effect; inconclusive = small, poorly fitted or top-dose-only effect, or another doubt; inactive = no such curve, though single readings can be large or run the other way; also: potency is read from the fitted curve at half-maximal effect
#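 Infectious HCVcc-Cre (~0.5 moi) was added to cells just after compound, with cells seeded 4 h earlier at 1,000 per well. Luciferase activity after 44 h culture reported infection; substrate was incubated 15 min at room temperature before reading.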
# VACV Venus inh – vaccinia inhibition (Venus reporter). Vaccinia virus Venus reporter expression, fluorescence. Potency, µM (highest dose often 36.5 µM), inactives show at the top dose activity change, negative = inhibition, most hits filed as inhibitors. hit rate 0.46% among 330,000; calls by dose curve; tested in A549 cells; also: potency is read from the fitted curve at half-maximal effect; nearly all actives have a fitted effect of over 30% in size
# HCMV antiviral – inhibitors of human cytomegalovirus; HFF cells, HCMV-luciferase reporter, 72 h; active compounds read low; activity change, negative = inhibition, % at 57.5 µM; hit rate 4.5% among 410,000; AID 1259415; in the data active = activity change below about -60%; inconclusive = no clear call, values can overlap the other calls; inactive = above about -39%
#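 Screen run at 2 compound doses on HFFs infected with reporter HCMV, MOI 1 PFU/cell. Luciferase activity from cell lysates at 72 h post infection gave inhibition relative to buffer-only and Salinomycin wells.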
# * marks the source's active call; other numbers are inactive results; i = inactive; ? = inconclusive; / = no result shown; [ ] = dose if it differs, or a comment. % is scaled to controls: 0 for no effect and ±100 for the full control effect.
SMILES,Vaccinia mCherry,FMDV inh,HCV inhibitor,VACV Venus inh,HCMV antiviral
CCc1nc2ccc(C(=O)N3CCN(c4ccc([N+](=O)[O-])cc4)CC3)cc2nc1CC,/,?,13µM*,/,?
O=C(c1ccc(-n2c(SCc3cccc(F)c3)nc3ccccc3c2=O)cc1)N1CCOCC1,-9%,?,4%,3%,-63*
Cc1ccc(C(=O)Nc2ccccc2[N+](=O)[O-])cc1S(=O)(=O)N1CCOCC1,i,-2%,-24%,-3%,-7
COc1cccc(NC(=O)CN(C)C(=O)/C=C/c2ccc3ccccc3n2)c1,-9%,-17%,5%,-23%,0
Nc1nonc1-n1nnc(C(=O)N/N=C/c2ccc3c(c2)OCO3)c1-c1ccccc1,-5%,5%,?,-5%,-70*
O=C(NNc1c2ccccc2nc2ccccc12)c1cccc(O)c1,?,0%,?,?,-61*
Cc1ccc(CN2C(=O)CSCC2(C)C(=O)NCc2ccccc2)cc1 (configuration not stated),i,-23%,/,-6%,77
COc1ccc(NC(=O)c2ccc3oc(=O)c(S(=O)(=O)c4ccc(C)cc4)cc3c2)cc1OC,-11%,?,/,-6%,17
Cc1nnc(N/N=C\c2ccc(-c3ccccc3[N+](=O)[O-])o2)n1N,?,19%,-27%,22µM*,127
O=C(c1ccc(F)cc1)N1CCc2c([nH]c3ccccc23)C1c1ccc(Cl)cc1 (configuration not stated),-4%,-21%,/,-13%,-66*
CCN(c1ccc(C)cc1C)S(=O)(=O)c1nnc(NC(=O)C(C)C)s1,/,-27%,-8%,/,-73*
Cc1ccc(S(=O)(=O)N2CCN(C(=O)COC(=O)COc3ccccc3C(C)C)CC2)c(C)c1,/,-12%,0%,/,-13
CCc1cccc(NC(=O)C2CCN(S(=O)(=O)c3cccs3)CC2)c1,i,?,?,-18%,-22
COc1nc(Cl)cn(-c2ccc(C)cc2)c1=O,i,-4%,15%,-4%,-27
O=C(NC1CCCC1)c1ccc([N+](=O)[O-])s1,-24%,-21%,?,-16%,-32
COc1ccc(Nc2nc(-c3ccccc3)nc3ccccc23)cc1,-12%,-24%,?,-26%,?
COc1ccc(S(=O)(=O)N(C)CC(=O)N2CCN(C)CC2)cc1Cl,/,10%,8%,/,-100*
Cc1cc(C)c(S(=O)(=O)Nc2ccccc2C(F)(F)F)c(C)c1,/,10%,/,/,/
O=C(NC(=S)N1CCCC1)c1ccccc1F,-17%,-9%,16%,-9%,-2
C[C@H]1CN(C(=O)OC(C)(C)C)CCN1c1ccc(N2CC[C@@H](O)C2)c(C#N)c1,/,/,/,/,34
COc1cccc(Cn2cc(C)cc(NC(=O)NCc3ccccc3)c2=O)c1,/,35%,-22%,/,11
COc1ccc(NC(=O)C(NS(=O)(=O)c2cccc3nsnc23)C(C)C)cc1 (configuration not stated),-10%,11%,/,14%,-2
COc1ccc(OC)c(-c2csc(NC(=O)Cc3ccccc3)n2)c1,?,26%,?,?,23
CCn1c2ccccc2c2c3ncc4cccn4c3ccc21,-29%,-3%,11µM*,-11%,192
Cc1cc(C)c(C(=O)/C=C/C=C/c2ccccc2)c(=O)[nH]1,-29%,39%,1%,?,12
SMILES,Vaccinia mCherry,FMDV inh,HCV inhibitor,VACV Venus inh,HCMV antiviral
CN(C(=O)CSc1nncn2c1cc1occc12)c1ccccc1,-6%,-21%,/,0%,-98*
Cc1cccc(N2C(S)=C(C#N)C(=O)NC2c2ccco2)c1 (configuration not stated),-15%,-4%,3%,-20%,-68*
Oc1ccc(Nc2nc(-c3ccccc3)nc3ccccc23)cc1,?,?,10µM*,?,/
Cc1ccc(S(=O)(=O)CCC(=O)Nc2nc(-c3ccncc3)cs2)cc1,/,?,14%,/,-10
CCN(CC(=O)Nc1ccc(S(=O)(=O)N2CCCC2)cc1)CC(=O)Nc1ccccc1C(F)(F)F,/,-23%,11µM*,/,9
C#CCOCCOCCOCCNc1nc(N2CCN(C(=O)CCCCCCCCCCNC(=O)[C@H]([C@@H](C)CC)n3cc(CCCCCN)nn3)CC2)nc(N2CCN(C(=O)CCCCCCCCCCNC(=O)[C@H](CCCCN)n3cc(CCCC(=O)O)nn3)CC2)n1,?,?,11µM*,?,/
Cn1c(=O)c2c(nc(NCc3ccco3)n2C/C=C/c2ccccc2)n(C)c1=O,/,14µM*,2.5µM*,?,-96*
CC(=O)Oc1ccc(OC(C)=O)c(SCCCCCN2CCOCC2)c1,/,?,11µM*,/,?
CC(Oc1ccc(F)cc1)C(=O)Nc1nc(-c2ccccn2)cs1 (configuration not stated),?,?,8.9µM*,?,-90*
COc1ccc(Cl)cc1Cn1c(C)c(C(=O)NCc2ccc3c(c2)OCCO3)sc1=O,7%,-25%,/,8%,-72*
CNC(=S)N(CCc1c(C)[nH]c2ccc(C)cc12)Cc1cccs1,/,-9%,10µM*,/,27
Cc1c(Cl)cccc1-n1ncc(C(=O)NCCN2CCN(C)CC2)c1C1CCN(C(=O)OC(C)(C)C)CC1,6%,-24%,/,-7%,6
CCCCn1nc(C(=O)Nc2cc(C(F)(F)F)ccc2N2CCOCC2)ccc1=O,/,-28%,?,/,-8
COc1cccc(OC)c1OCCCOc1ccc([N+](=O)[O-])cc1Cl,i,?,?,-10%,?
CC(C)(C)c1ccc(OCC(O)CN2CCc3ccccc3C2)cc1 (configuration not stated),/,-15%,?,/,-63*
O=C(Nc1ccc2nc(SCCOc3ccccc3Cl)sc2c1)c1cccs1,-8%[7.34 µM],-24%,/,-5%[7.34 µM],-88*
COc1ccc(C2CC(=O)c3c(C)nc(N4CCN(C=O)CC4)nc3C2)c(OC)c1 (configuration not stated),-11%,?,/,-1%,-23
Cc1ccc(C(=O)NCC(=O)Nc2ccc3c(c2)CCC3)cc1C,-12%,1%,19%,0%,3
O=C(NC(=S)N1CCN(CCO)CC1)C12CC3CC(CC(C3)C1)C2,-4%,-12%,16%,-14%,-73*
